Several values for one entry are separate records, joined by “and”; a condition that tells them apart may be missing. Identical values can stand only once. The source holds several records for some structures; these can differ, active in one and inactive in another. Activity calls are given as the source filed them. Unless noted, calls come from the whole dose curve; as a rule, active = well fitted curve in the direction sought with a large enough effect in the repeat runs; inconclusive = weak or mixed curves; inactive = no such curve, though single readings can be large; an effect the other way counts as inactive or inconclusive.
What was measured:
[1] = qHTS assay for identifying genotoxic compounds that show differential cytotoxicity against isogenic chicken DT40 cell lines with known DNA damage response pathways - wild type cell line (AID 743012); note: nearly all actives have a fitted effect of over 60% in size; note: potency is the fitted concentration of half-maximal effect
In short: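 First, wild type DT40 cells were plated at 300 per well and equilibrated about 0.5 h at 37 C/5% CO2. Next, compounds in DMSO were added and exposure lasted 40 h. Finally, CellTiter-Glo was added for 30 min at room temperature and luminescence recorded.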

[2] = qHTS assay to identify small molecule antagonists of the androgen receptor (AR) signaling pathway - cell viability counter screen (AID 743033; note: nearly all actives have a fitted effect of over 45% in size; note: potency is the fitted concentration of half-maximal effect)
[3] = qHTS assay to identify small molecule antagonists of the androgen receptor (AR) signaling pathway using the MDA cell line - cell viability counter screen (AID 743041; note: nearly all actives have a fitted effect of over 45% in size)
In short: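 Viability counter screen run alongside the AR antagonist reporter: cells seeded 5 h before compound, R1881 added, 16 h incubation at 37C without CO2, fluorescent CellTiter-Fluor signal quantified.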

[4] = qHTS assay to identify small molecule antagonists of the thyroid receptor (TR) signaling pathway - cell viability counter screen (AID 743064); note: nearly all actives have a fitted effect of over 50% in size; note: potency is the fitted concentration of half-maximal effect
In short: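 In-well cytotoxicity read by CellTiter-Fluor (30 min, 37 C) following 23.5 h exposure of GH3 cells bearing a TRE-luciferase sensor. Compounds were added alongside 1 nM (final) T3 to drive TR transactivation.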

[5] = biological target: Estrogen receptor (Homo sapiens) (UniProt P03372); experiment: qHTS assay to identify small molecule antagonists of the estrogen receptor alpha (ER-alpha) signaling pathway (AID 743069; active = well fitted curve in the direction sought with a large enough effect in the signal ratio in the repeat runs, not every such curve was filed as active; inconclusive = weak or mixed curves, or effect the other way; inactive = no such curve, though single readings can be large or run the other way; the % refers to the signal ratio)
In short: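 Estradiol-stimulated ER-alpha-UAS-bla HEK293 cells, 18 hr compound exposure at 37C. LiveBLAzer B/G substrate, 2 hr RT, fluorescence read.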

[6] = qHTS assay to identify small molecule antagonists of the estrogen receptor alpha (ER-alpha) signaling pathway - cell viability counter screen (AID 743074; calls by dose curve;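 note: HEK293 cells carrying ER-alpha-UAS-bla reporter stimulated with 17beta-estradiol; nearly all actives have a fitted effect of over 45% in size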; note: potency is the fitted concentration of half-maximal effect)
[7] = biological target: Estrogen receptor (Homo sapiens) (UniProt P03372); experiment: qHTS assay to identify small molecule agonists of the estrogen receptor alpha (ER-alpha) signaling pathway (AID 743075; calls by dose curve;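 note: HEK293 GripTite cells with ER-alpha and UAS-driven beta-lactamase reporter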; note: potency is the fitted concentration of half-maximal effect)
[8] = biological target: Estrogen receptor (Homo sapiens) (UniProt P03372); experiment: qHTS assay to identify small molecule agonists of the estrogen receptor alpha (ER-alpha) signaling pathway using the BG1 cell line (AID 743079); conditions: BG1Luc4E2 cells, ERE-luciferase agonist, 22 h; note: nearly all actives have a fitted effect of over 20% in size; note: potency is the fitted concentration of half-maximal effect
[9] = qHTS assay to identify small molecule antagonists of the estrogen receptor alpha (ER-alpha) signaling pathway using the BG1 cell line (AID 743080; calls by dose curve;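 note: BG1 cells stimulated with 17beta-estradiol alongside compound; nearly all actives have a fitted effect of over 25% in size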)
In short: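 Luminescence from a 4×ERE-luciferase reporter in BG1-Luc-4E2 cells served as read-out. Cells, pre-cultured 5 days in stripped-serum phenol-red-free medium, were exposed to compound with 17beta-estradiol co-stimulation for 21.5 h at 37 C.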

[10] = qHTS assay to identify small molecule antagonists of the estrogen receptor alpha (ER-alpha) signaling pathway using the BG1 cell line - cell viability counter screen (AID 743081);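 note: compound given together with 17beta-estradiol as the ER stimulus; nearly all actives have a fitted effect of over 45% in size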
Aromatase (Homo sapiens) = Aromatase (Homo sapiens) (UniProt P11511); experiment: qHTS assay to identify aromatase inhibitors (AID 743083); note: nearly all actives have a fitted effect of over 55% in size; note: potency is the fitted concentration of half-maximal effect
[11] = qHTS assay to identify aromatase inhibitors - cell viability counter screen (AID 743084);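 note: cells stimulated with testosterone during compound exposure; nearly all actives have a fitted effect of over 55% in size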
[12] = qHTS assay for identifying genotoxic compounds that show differential cytotoxicity against isogenic chicken DT40 cell lines with known DNA damage response pathways - Rad54/Ku70 mutant cell line (AID 743015); note: nearly all actives have a fitted effect of over 60% in size; note: potency is the fitted concentration of half-maximal effect
[13] = qHTS assay to identify small molecule antagonists of the thyroid receptor (TR) signaling pathway (AID 743065); note: nearly all actives have a fitted effect of over 55% in size; note: potency is the fitted concentration of half-maximal effect
In short: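 GH3.TRE-Luc rat pituitary cells carrying two TR response elements driving luciferase were plated for 4 h, given compound plus 1 nM T3 (final), and incubated 23.5 h at 37 C. ONE-Glo luminescence measured reporter inhibition; CellTiter-Fluor fluorescence tracked cytotoxicity.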

[14] = tested on: thyroid hormone receptor (rat, GH3 cells); experiment: qHTS assay to identify small molecule agonists of the thyroid receptor (TR) signaling pathway (AID 743066; calls by dose curve)
[15] = qHTS assay for identifying genotoxic compounds that show differential cytotoxicity against isogenic chicken DT40 cell lines with known DNA damage response pathways - Rev3 mutant cell line (AID 743014); note: nearly all actives have a fitted effect of over 55% in size; note: potency is the fitted concentration of half-maximal effect
[16] = biological target: Androgen receptor (Homo sapiens) (UniProt P10275); experiment: qHTS assay to identify small molecule agonists of the androgen receptor (AR) signaling pathway (AID 743036; active = well fitted activation curve with a large enough effect in the signal ratio in the repeat runs, with a control signal flat, not every such curve was filed as active; inconclusive = weak or mixed curves, or effect the other way; inactive = no such curve, though single readings can be large or run the other way; the % refers to the signal ratio)
In short: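 Activation was read as beta-lactamase FRET signal from LiveBLAzer B/G substrate, added for 2 h at room temperature. Before that, GeneBLAzer AR-UAS-bla GripTite (HEK293) cells had 16 h compound exposure at 37C.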

[17] = biological target: Androgen receptor (Homo sapiens) (UniProt P10275); experiment: qHTS assay to identify small molecule agonists of the androgen receptor (AR) signaling pathway using the MDA cell line (AID 743040; note: nearly all actives have a fitted effect of over 20% in size)
In short: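 Luminescence from ONE-Glo, read after 30 min at room temperature, reflects MMTV-driven luciferase in MDA-kb2 cells (AR- and GR-responsive). Treatment lasted 16 h at 37C, 0% CO2.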

[18] = biological target: Androgen receptor (Homo sapiens) (UniProt P10275); experiment: qHTS assay to identify small molecule antagonists of the androgen receptor (AR) signaling pathway (AID 743035; active = well fitted inhibition curve with a large enough effect in the signal ratio in the repeat runs, not every such curve was filed as active; inconclusive = weak or mixed curves, or effect the other way; inactive = no such curve, though single readings can be large or run the other way; the % refers to the signal ratio)
In short: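 Beta-lactamase FRET read (2 h RT incubation with LiveBLAzer B/G) following 16 h of compound plus R1881 treatment of AR-UAS-bla HEK293 cells, which had been pre-incubated 4 h at 37C.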
% is set by controls: 0 for no effect and ±100 for the full control effect.

Chain of Androgen receptor (Homo sapiens) (P10275 whole entry, looked up): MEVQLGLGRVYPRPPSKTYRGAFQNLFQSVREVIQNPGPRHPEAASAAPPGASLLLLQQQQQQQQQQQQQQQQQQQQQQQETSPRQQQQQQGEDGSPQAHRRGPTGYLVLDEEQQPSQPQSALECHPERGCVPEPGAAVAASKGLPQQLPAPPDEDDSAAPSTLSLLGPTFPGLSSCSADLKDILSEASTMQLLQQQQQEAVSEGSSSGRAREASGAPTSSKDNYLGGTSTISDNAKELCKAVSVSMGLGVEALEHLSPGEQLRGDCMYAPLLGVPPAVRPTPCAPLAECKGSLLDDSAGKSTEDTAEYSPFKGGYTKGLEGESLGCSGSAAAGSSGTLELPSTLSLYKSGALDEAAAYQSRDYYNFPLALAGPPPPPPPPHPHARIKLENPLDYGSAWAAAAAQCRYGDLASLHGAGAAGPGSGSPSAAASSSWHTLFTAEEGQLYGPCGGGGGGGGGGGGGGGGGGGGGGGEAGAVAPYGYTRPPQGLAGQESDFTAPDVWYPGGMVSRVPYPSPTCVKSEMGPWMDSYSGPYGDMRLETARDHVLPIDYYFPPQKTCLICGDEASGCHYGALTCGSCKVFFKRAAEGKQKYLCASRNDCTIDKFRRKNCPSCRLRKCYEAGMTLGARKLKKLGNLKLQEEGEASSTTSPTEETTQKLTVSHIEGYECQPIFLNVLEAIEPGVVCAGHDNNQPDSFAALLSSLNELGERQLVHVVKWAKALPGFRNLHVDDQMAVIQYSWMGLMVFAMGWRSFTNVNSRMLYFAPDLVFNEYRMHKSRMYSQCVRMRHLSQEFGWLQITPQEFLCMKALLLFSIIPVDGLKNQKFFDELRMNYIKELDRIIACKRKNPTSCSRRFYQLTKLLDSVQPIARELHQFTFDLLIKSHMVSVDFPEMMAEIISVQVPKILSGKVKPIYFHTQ
Chain of Aromatase (Homo sapiens) (P11511 whole entry, looked up): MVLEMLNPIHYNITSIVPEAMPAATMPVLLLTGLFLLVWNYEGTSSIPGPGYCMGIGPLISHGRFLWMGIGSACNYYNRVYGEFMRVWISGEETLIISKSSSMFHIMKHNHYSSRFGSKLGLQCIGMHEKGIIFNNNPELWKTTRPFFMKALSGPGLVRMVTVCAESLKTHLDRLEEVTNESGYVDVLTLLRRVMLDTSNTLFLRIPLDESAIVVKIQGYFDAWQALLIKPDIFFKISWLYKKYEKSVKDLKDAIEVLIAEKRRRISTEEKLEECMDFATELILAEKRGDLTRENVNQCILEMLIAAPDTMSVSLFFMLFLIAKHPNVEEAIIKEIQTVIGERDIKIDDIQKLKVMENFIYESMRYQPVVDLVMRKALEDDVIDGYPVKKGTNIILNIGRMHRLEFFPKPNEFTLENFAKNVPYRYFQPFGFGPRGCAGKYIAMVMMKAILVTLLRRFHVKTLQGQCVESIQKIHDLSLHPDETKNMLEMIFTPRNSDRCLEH
Chain of Estrogen receptor (Homo sapiens) (P03372 whole entry, looked up): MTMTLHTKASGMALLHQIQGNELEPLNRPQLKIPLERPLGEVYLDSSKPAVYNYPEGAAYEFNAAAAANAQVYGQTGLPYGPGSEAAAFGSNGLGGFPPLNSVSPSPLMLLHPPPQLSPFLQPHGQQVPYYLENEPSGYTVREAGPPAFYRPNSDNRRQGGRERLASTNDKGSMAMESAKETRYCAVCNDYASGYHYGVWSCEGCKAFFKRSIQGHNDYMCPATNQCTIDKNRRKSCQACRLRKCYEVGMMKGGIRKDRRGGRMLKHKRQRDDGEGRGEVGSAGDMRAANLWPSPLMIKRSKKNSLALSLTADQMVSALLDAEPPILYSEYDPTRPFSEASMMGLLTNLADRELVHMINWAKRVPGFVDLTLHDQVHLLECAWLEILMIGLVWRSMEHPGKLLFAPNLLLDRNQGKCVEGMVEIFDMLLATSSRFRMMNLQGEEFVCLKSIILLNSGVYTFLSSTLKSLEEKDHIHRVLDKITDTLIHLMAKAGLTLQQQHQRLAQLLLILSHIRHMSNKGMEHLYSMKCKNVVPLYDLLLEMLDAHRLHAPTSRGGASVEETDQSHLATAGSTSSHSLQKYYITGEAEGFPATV

O=C(NC(=O)c1c(F)cccc1F)Nc1cc(Cl)c(F)c(Cl)c1F
active: Potency [1] 8.42 µM
inactive: Potency [2] | Potency [3] | Potency [4] | Potency [5] | Potency [6] | Potency [7] | activation ([8]; at 70.3 µM (top of the series)) 11.8% | Potency [9] | Potency [10] | Potency (Aromatase (Homo sapiens)) | Potency [11]

CCCOC(=O)Cc1ccc(OCC(=O)N(CC)CC)c(OC)c1
inactive: Potency [12] | Potency [2] | Potency [3] | Potency [4] | Potency [13] | Potency [14] | Potency [6] | Potency (Aromatase (Homo sapiens)) | Potency [11]

CCN(CCO)CCO
inactive: Potency [1] | Potency [12] | Potency [2] | Potency [3] | Potency [4] | Potency [13] | Potency [14] | Potency [6] | Potency [7] | activation ([8]; at 70.3 µM (top of the series)) -3.36% | Potency [9] | Potency [10] | Potency (Aromatase (Homo sapiens)) | Potency [11]

C[C@]12C=CC(=O)C=C1CC[C@@H]1[C@@H]2CC[C@@]2(C)[C@H]1CC[C@]2(C)O
inactive: Potency [2] | Potency [3] | Potency [4] | Potency [14] | Potency [6] | Potency [9] | Potency [10] | Potency (Aromatase (Homo sapiens)) | Potency [11]
active: Potency [1] 23.7 µM | Potency [15] 11.9 µM | Potency [12] 29.8 µM | Potency [7] 425 nM [inconclusive] | Potency [8] 0.15 µM

CON(C)C(=O)Nc1ccc(Br)c(Cl)c1
active: Potency [15] 61.1 µM
inactive: Potency [2] | Potency [3] | Potency [14] | Potency [6] | Potency [10] | Potency (Aromatase (Homo sapiens)) | Potency [11]

ClC1=C(Cl)C2(Cl)C(CBr)CC1(Cl)C2(Cl)Cl (stereo unspecified)
inactive: Potency [2] | Potency [3] | Potency [14] | Potency [6] | Potency [7] | activation ([8]; at 70.3 µM (top of the series)) -8.81% and -11.5% | Potency [9] | Potency [10] | Potency (Aromatase (Homo sapiens)) | Potency [11]
active: Potency [12] 30.6 µM | Potency [4] 26.6 µM and 48.6 µM | Potency [13] 26.6 µM and 43.3 µM

CN(C)CCN(C)C
inactive: Potency [1] | Potency [15] | Potency [12] | Potency [2] | Potency [13] | Potency [14] | Potency [5] | Potency [6] | Potency [7] | activation ([8]; at 70.3 µM (top of the series)) 18.6% | Potency [9] | Potency [10] | Potency (Aromatase (Homo sapiens)) | Potency [11]

CC(C)(C)c1cc(O)ccc1O
inactive: Potency [3] | Potency [14] | Potency [5] | Potency [7] | Potency [9] | Potency [10] | Potency [11]
active: Potency [1] 4.22 µM and 7.7 µM | Potency [12] 6.68 µM and 48.6 µM and 12.2 µM | Potency [4] 8.41 µM and 68.6 µM and 48.6 µM | Potency [13] 6.68 µM and 61.1 µM and 38.6 µM
inactive and 26.8 µM (active): Potency [2] | Potency [6]
inactive and 26.6 µM (active): Potency (Aromatase (Homo sapiens))

CCOC(=O)C(Cl)Cc1cc(-n2nc(C)n(C(F)F)c2=O)c(F)cc1Cl (stereo unspecified)
inactive: Potency [2] | Potency [4] | Potency [13] | Potency [14] | Potency [5] | Potency [6] | Potency [7] | Potency [9] | Potency [10] | Potency [11]
active: Potency [1] 54.5 µM | Potency [12] 54.5 µM | Potency (Aromatase (Homo sapiens)) 54.5 µM

CCCC[N+](=O)[O-]
inactive: Potency [1] | Potency [12] | Potency [2] | Potency [4] | Potency [13] | Potency [14] | Potency [6] | Potency [7] | activation ([8]; at 70.3 µM (top of the series)) 8.37% | Potency [9] | Potency [10] | Potency (Aromatase (Homo sapiens)) | Potency [11]

CC(=NC#N)N(C)Cc1ccc(Cl)nc1
inactive: Potency [1] | Potency [15] | Potency [12] | Potency [2] | Potency [4] | Potency [13] | Potency [14] | Potency [6] | Potency [10] | Potency (Aromatase (Homo sapiens)) | Potency [11]

O=C(Cl)OCc1ccccc1
inactive: Potency [1] | Potency [15] | Potency [12] | Potency [2] | Potency [3] | Potency [5] | Potency [6] | Potency [7] | activation ([8]; at 95 µM (top of the series)) -4.92% | Potency [9] | Potency [10] | Potency (Aromatase (Homo sapiens)) | Potency [11]

CC[C@@H](CO)NC(=O)[C@@H]1C=C2c3cccc4[nH]cc(c34)C[C@H]2N(C)C1
inactive: Potency [1] | Potency [12] | outcome [16] | outcome [17] | Potency [3] | Potency [4] | Potency [13] | Potency [14] | Potency [6] | Potency [7] | activation ([8]; at 70.3 µM (top of the series)) 2.56% | Potency [9] | Potency [10] | Potency (Aromatase (Homo sapiens)) | Potency [11]

N=C(N)[Se]
active: Potency [1] 4.87 µM | Potency [15] 2.44 µM | Potency [12] 2.44 µM
inactive: Potency [2] | Potency [4] | Potency [13] | Potency [14] | Potency [5] | Potency [6] | Potency [7] | activation ([8]; at 95 µM (top of the series)) -2.62% | Potency [9] | Potency (Aromatase (Homo sapiens)) | Potency [11]

NCC1(CC(=O)O)CCCCC1
inactive: Potency [1] | Potency [15] | Potency [12] | Potency [4] | Potency [13] | Potency [14] | Potency [6] | Potency [10] | Potency (Aromatase (Homo sapiens)) | Potency [11]

CC[C@@H](CO)NC(=O)[C@@H]1C=C2c3cccc4c3c(cn4C)C[C@H]2N(C)C1
active: Potency [1] 13.3 µM
inactive: Potency [2] | Potency [3] | Potency [4] | Potency [14] | Potency [6] | Potency [7] | activation ([8]; at 70.3 µM (top of the series)) 13.7% | Potency [9] | Potency [10] | Potency (Aromatase (Homo sapiens))

CCOC(=O)Nc1cccc(OC(=O)Nc2ccccc2)c1
active: Potency [8] 27.3 µM
inactive: Potency [1] | Potency [12] | Potency [2] | Potency [3] | Potency [4] | Potency [13] | Potency [14] | Potency [5] | Potency [6] | Potency [7] | Potency [10] | Potency (Aromatase (Homo sapiens)) | Potency [11]

CC(C)N(Cc1ccccc1)C(=O)C(C)(C)C
active: Potency [1] 61.1 µM | Potency [15] 68.6 µM
inactive: Potency [2] | Potency [18] | outcome [16] | outcome [17] | Potency [3] | Potency [4] | Potency [13] | Potency [14] | Potency [6] | Potency [10] | Potency (Aromatase (Homo sapiens)) | Potency [11]

NNCc1ccccc1
inactive: Potency [1] | Potency [12] | Potency [2] | Potency [3] | Potency [4] | Potency [6] | Potency [7] | Potency [10] | Potency (Aromatase (Homo sapiens)) | Potency [11]
active: Potency [8] 62.3 µM

CCCCCCCCBr
inactive: Potency [1] | Potency [15] | Potency [12] | Potency [2] | Potency [4] | Potency [6] | Potency [10] | Potency (Aromatase (Homo sapiens)) | Potency [11]
